In PubChem BioAssay (NCI) one finds growth data, which are given here for 40 compounds.

The structures appear in SMILES notation. The panel holds about 83,000 compounds, 20% with a hit somewhere; the sample as a whole holds those more often.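 Testing used 96-well plates and a 48-hour single-concentration exposure. Example: -40 means 40% of the starting cells died.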 The source made the active and inactive calls.

The test system of the test is T-47D breast. Put plainly: NCI-60 one-dose screen, 48 h (100 = growth as untreated, 0 = no growth, -100 = all killed). As to conditions: 10 µM unless noted. The procedure:
Growth inhibition of the T-47D human tumor cell line is measured as a screen for anti-cancer activity. Cells are grown in 96 well plates and exposed to the test compound for 48 hours. Compounds are tested at a single concentration, which is 10^-5 M for most compounds. The reported endpoint is percent growth (GI% or GIPRCNT), where numbers from 0 - 100% represent growth inhibition, and numbers from -100% - 0 represent cell death. For example, a value of 40 represents 60% growth inhibition. A value of 0 means no net growth occurred over the course of the experiment. A value of -40 indicates 40% of cells at the beginning of the experiment died by the end of the experiment. A value of -100 means all cells are dead at the end of the experiment.
NCI-60 Human Tumor Cell Lines Screen was performed using the standard one-dose NCI protocol, which is described in more detail at https://dtp.cancer.gov/discovery_development/nci-60/default.htm.
Compounds with GIPRCNT values below 10 were considered active. Activity score was based on GIPRCNT using the following formula: […]
Score is 0 for GIPRCNT values of 100 or above, 50 for GIPRCNT values of 0, and 100 for GIPRCNT values of -100.
For `O=C(O)c1cn(C2CC2)c2cc(N3CCN(C(=O)C[n+]4ccccc4)CC3)c(F)cc2c1=O`, the growth is 94.2% (inactive).

With `COc1ccc(-c2nsc3c2NC(=O)CC3c2ccsc2)cc1` (stereo not given), the growth was 62.7% (inactive).

Consider `NC(CCl)=NCCC[C@H](N)C(=O)O`, for which the growth was 98.2% (inactive).

As for `Nc1ccn(C2O[C@H](CO)[C@@H](O)[C@H]2O)c(=O)n1` (stereo not given in full), the growth is 99.2% (inactive).

As for `Cc1cc2c(c(C)c1Cl)C(=O)/C(=C/c1ccco1)O2`, the growth was 47.5% (inactive).

On to `COc1ccc(C2NCCc3c2[nH]c2ccccc32)cc1CN1CCN(c2ccc(F)cc2)CC1` (stereo not given), for which the growth was 54.6% (inactive).

For the compound `COc1ccc(C2Nc3ncnc(N)c3N=C3c4ccccc4C(=O)C32)cc1` (stereo not given), the growth is 80.8% (inactive).

As to `CN=c1ccc2nc3ccc(N)cc3sc-2c1`, the growth was 20.1% (inactive).

As for `CCN1C(=O)N(CC)C2Nn3c(s/c(=C\c4ccccc4F)c3=O)=NC21` (stereo not given), the growth is 72.8% (inactive).

Take `CCCCCCc1cc2cc(-c3nc4ccccc4[nH]3)c(=Nc3ccccc3C)oc2cc1O`: the growth is 29% (inactive).

`O=c1c2cc(F)ccc2sc2c(Nc3ccncc3)nc3ccccc3c12`: the growth was -3.72% (active).

As for `Cc1c(-c2noc(-c3ccc([N+](=O)[O-])cc3)n2)no[n+]1[O-]`, the growth was 104% (inactive).

With `CC(=S)NC(=O)C(=O)/C=C1/NC(=O)C(=O)S1`, the growth is 107% (inactive).

Consider `O=C(Cn1cc(COc2ncnc3c2cnn3-c2ccccc2)nn1)Nc1cccc2ccccc12`, for which the growth was 87.1% (inactive).

Turning to `COc1ccc2c(c1)C=C1CSCC3=Cc4cc(OC)ccc4OC13O2`, the growth was 48.4% (inactive).

`O=c1oc2ccc(I)cc2c(=O)n1-c1ccc(Br)cc1F`: the growth is -7.37% (active).

Take `O=C1/C(=C\c2ccc[nH]2)c2ccccc2N1c1ccccc1`: the growth was 64.9% (inactive).

As for `CCCCN1CCN(c2ccc3nc(-c4ccc5nc(-c6ccc(OC)c(OC)c6)[nH]c5c4)[nH]c3c2)CC1`, the growth is 17.6% (inactive).

With `CCCN1CCN(c2ccc3nc(-c4ccc5nc(-c6cc(OC)ccc6OC)[nH]c5c4)[nH]c3c2)CC1`, the growth was 98.8% (inactive).

For `C#CCn1cc(C=C2C(=O)N(C)C(=O)N(C)C2=O)c2cc(Cl)ccc21`, the growth was 112% (inactive).

As to `CN1CCN(c2nc(Nc3ccc(O)cc3)nc3ccccc23)CC1`, the growth was 82.2% (inactive).

As for `O=C(Nc1ccc(F)cc1F)c1cc(Cl)ccc1O`, the growth was -12.4% (active).

Take `CC(=O)c1ccc(Cc2ccc(C(C)=O)s2)s1`: the growth was 96.7% (inactive).

Turning to `O=C(Nc1ccc(-c2nc3ccc(NC(=O)c4ccc(Cl)cc4)cc3[nH]2)cc1)c1ccc(Cl)cc1`, the growth is -1.92% (active).

Take `OC(CNC1CCCCC1)Cn1c2ccc(I)cc2c2cc(I)ccc21` (stereo not given): the growth was 81.3% (inactive).

Turning to `COc1ccc(/C(C#N)=C/c2nc3c(N4CCOCC4)nc(Cl)nc3n2C)cc1OC`, the growth was -17.1% (active).

For the compound `COc1ccc2sc(N(Cc3cccnc3)C(=O)c3ccc(C#N)cc3)nc2c1`, the growth is 78.3% (inactive).

On to `COc1ccc(N(C)c2nc(N)nc3sc4c(c23)CCCC4)cc1`, for which the growth was 70.3% (inactive).

`COc1ccc(-c2nc(-c3ccccn3)c(-c3ccccn3)n2CC(C)C)cc1OC1CCCC1`: the growth was 21.5% (inactive).

As for `COc1cc2cc3c(=O)n4c(cc5cc(OC)ncc54)c(=O)n3c2cn1`, the growth was 95.2% (inactive).

As for `O=C(NC1CCN(Cc2ccccc2)CC1)c1cc2nc(-c3ccc(Cl)s3)cc(C(F)(F)F)n2n1`, the growth is 97.1% (inactive).

On to `CC/C(=C(\CC)c1ccc(OCC[N+](C)(C)C)cc1)c1ccc(OC)cc1`, for which the growth is 59% (inactive).

For the compound `O=C(Nc1ccc(Br)cc1F)c1cc(F)ccc1O`, the growth was -3.86% (active).

For `COc1ccccc1C(=O)/C=C/c1ccccc1`, the growth is 81.4% (inactive).

In the case of `CSc1nc2c(c(=O)n1C)N=C1c3ccccc3C(=O)C1C(c1ccccc1)N2` (stereo not given), the growth was 61.9% (inactive).

For the compound `O=C(/C=C/c1ccc(F)cc1)c1ccc(Nc2nc(NCCO)nc(Nc3ccc(Cl)cc3)n2)cc1`, the growth is 41.5% (inactive).

For `Cn1cc([C@@H]2Nc3ccc4[nH]ncc4c3[C@H]3[C@H]4CCC(C4)[C@H]32)c(C(F)(F)F)n1`, the growth was 52.6% (inactive).

`OC(c1ccccc1)c1nnc(SCc2ccccc2)n1Cc1ccccc1` (stereo not given): the growth was 85.2% (inactive).

For the compound `COc1ccc(Cn2c(Br)c3c(c2Br)-c2nc(NC(=O)c4ccc(OC)cc4)sc2CC3)cc1`, the growth was 68.7% (inactive).

Take `NCCOc1ncccc1/C=C1\c2ccccc2-c2ccc(F)cc21`: the growth is 21.2% (inactive).
